# Experimental data as given in the supplement of paper PMC12645437, “Orthogonal IMiD-Degron Pairs Induce Selective Protein Degradation in Cells” (ACS Chemical Biology, 2025).
# Whole data set: some 8,300 sequences, median “log2 fold change of degron read counts, EGFP-low vs EGFP+ sorted cells (limma voom), compound-induced degradation” near -1.1, cut for the highest 2% near 3.2. Shown is part of a subset that was picked to be rich in the highest values.
# Biological target: T1, CRBN, Q96SW2
# T1 chain: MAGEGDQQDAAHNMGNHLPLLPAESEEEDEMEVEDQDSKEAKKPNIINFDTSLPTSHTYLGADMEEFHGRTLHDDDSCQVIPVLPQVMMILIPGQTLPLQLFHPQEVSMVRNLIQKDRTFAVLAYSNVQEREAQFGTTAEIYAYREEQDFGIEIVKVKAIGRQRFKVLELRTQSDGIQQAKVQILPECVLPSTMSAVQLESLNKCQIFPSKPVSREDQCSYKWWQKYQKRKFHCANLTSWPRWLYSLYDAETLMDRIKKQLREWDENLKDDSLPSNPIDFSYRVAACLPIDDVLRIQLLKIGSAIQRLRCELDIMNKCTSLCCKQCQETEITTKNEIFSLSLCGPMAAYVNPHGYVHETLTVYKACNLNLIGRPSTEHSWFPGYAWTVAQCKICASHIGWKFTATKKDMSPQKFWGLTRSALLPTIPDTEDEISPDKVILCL
# Assay: log2 fold change of degron read counts, EGFP-low vs EGFP+ sorted cells (limma voom), compound-induced degradation; higher = more compound-induced degradation of the degron-EGFP fusion; degrons are variants of IKZF1/3 zinc finger 2; compound dose not given here
# Conditions: Jurkat, 18 h
# [1] = compound: compound 19 (5-tert-butyl-thalidomide)
# [2] = compound: compound 22 (5-morpholino-thalidomide)
# [3] = compound: compound 33 (diphenyl IMiD analogue)
# 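Further: pooled lentiviral library of zinc finger degron-EGFP fusions in mCherry-positive Jurkat cells, FACS-sorted after compound exposure, with degron abundance counted by next-generation sequencing.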
sequence,measurement,setting,value
"FFCSVCGHEFTQKGNLLRHIKL [46F_47F_49S_50V_52G_53H_54E_55F_67L_, Q9UKT9]",log2 fold change of degron read counts,[1],-2.81
same,log2 fold change of degron read counts,[2],-3.34
same,log2 fold change of degron read counts,[3],-3.2
same,log2 fold change of degron read counts,compound: thalidomide,-2.56
"FCCPICGAMFTQKGNLLRHIKL [46F_47C_49P_50I_52G_53A_54M_55F_67L_, Q9UKT9]",log2 fold change of degron read counts,[1],1.6
same,log2 fold change of degron read counts,[2],1.26
same,log2 fold change of degron read counts,[3],2.22
same,log2 fold change of degron read counts,compound: thalidomide,1.23
"FSCNQCGHTFTQKGNLLRHIKL [46F_47S_49N_50Q_52G_53H_54T_55F_67L_, Q9UKT9]",log2 fold change of degron read counts,[1],-2.44
same,log2 fold change of degron read counts,[2],-2.51
same,log2 fold change of degron read counts,[3],-2.85
same,log2 fold change of degron read counts,compound: thalidomide,-2.59
"FMCNVCGADFTQKGNLLRHIKL [46F_47M_49N_50V_52G_53A_54D_55F_67L_, Q9UKT9]",log2 fold change of degron read counts,[1],-2.78
same,log2 fold change of degron read counts,[2],-2.8
same,log2 fold change of degron read counts,[3],1.31
same,log2 fold change of degron read counts,compound: thalidomide,-1.76
"LYCPICGFICTQKGNLLRHIKL [46L_47Y_49P_50I_52G_53F_54I_55C_67L_, Q9UKT9]",log2 fold change of degron read counts,[1],2.94
same,log2 fold change of degron read counts,[2],2.9
same,log2 fold change of degron read counts,[3],1.98
same,log2 fold change of degron read counts,compound: thalidomide,0.937
"FSCNVCGAPFTQKGNLLRHIKL [46F_47S_49N_50V_52G_53A_54P_55F_67L_, Q9UKT9]",log2 fold change of degron read counts,[1],0.819
same,log2 fold change of degron read counts,[2],0.453
same,log2 fold change of degron read counts,[3],-0.105
same,log2 fold change of degron read counts,compound: thalidomide,0.146
"FVCEICGAGFTQKGNLLRHIKL [46F_47V_49E_50I_52G_53A_54G_55F_67L_, Q9UKT9]",log2 fold change of degron read counts,[1],1.53
same,log2 fold change of degron read counts,[2],3.07
same,log2 fold change of degron read counts,[3],1.92
same,log2 fold change of degron read counts,compound: thalidomide,3.23
"FKCEICGAGFTQKGNLLRHIKL [46F_47K_49E_50I_52G_53A_54G_55F_67L_, Q9UKT9]",log2 fold change of degron read counts,[1],2.69
same,log2 fold change of degron read counts,[2],-0.466
same,log2 fold change of degron read counts,[3],-0.772
same,log2 fold change of degron read counts,compound: thalidomide,0.328
"FCCEICGAGFTQKGNLLRHIKL [46F_47C_49E_50I_52G_53A_54G_55F_67L_, Q9UKT9]",log2 fold change of degron read counts,[1],3.68
same,log2 fold change of degron read counts,[2],2.09
same,log2 fold change of degron read counts,[3],1.63
same,log2 fold change of degron read counts,compound: thalidomide,1.42
"FSCEICGAGFTQKGNLLRHIKL [46F_47S_49E_50I_52G_53A_54G_55F_67L_, Q9UKT9]",log2 fold change of degron read counts,[1],3.39
same,log2 fold change of degron read counts,[2],1.57
same,log2 fold change of degron read counts,[3],1.23
same,log2 fold change of degron read counts,compound: thalidomide,0.613
"FMCEICGAGFTQKGNLLRHIKL [46F_47M_49E_50I_52G_53A_54G_55F_67L_, Q9UKT9]",log2 fold change of degron read counts,[1],2.81
same,log2 fold change of degron read counts,[2],1.95
same,log2 fold change of degron read counts,[3],2.73
same,log2 fold change of degron read counts,compound: thalidomide,1.31
"FICPICGRGFTQKGNLLRHIKL [46F_47I_49P_50I_52G_53R_54G_55F_67L_, Q9UKT9]",log2 fold change of degron read counts,[1],-2.06
same,log2 fold change of degron read counts,[2],-1.04
same,log2 fold change of degron read counts,[3],-0.776
same,log2 fold change of degron read counts,compound: thalidomide,0.0621
"FTCPICGHHFTQKGNLLRHIKL [46F_47T_49P_50I_52G_53H_54H_55F_67L_, Q9UKT9]",log2 fold change of degron read counts,[1],-2.5
same,log2 fold change of degron read counts,[2],-2.32
same,log2 fold change of degron read counts,[3],-1.56
same,log2 fold change of degron read counts,compound: thalidomide,-1.14
"FTCEQCGAKFTQKGNLLRHIKL [46F_47T_49E_50Q_52G_53A_54K_55F_67L_, Q9UKT9]",log2 fold change of degron read counts,[1],-1.64
same,log2 fold change of degron read counts,[2],-1.04
same,log2 fold change of degron read counts,[3],-1.94
same,log2 fold change of degron read counts,compound: thalidomide,0.449
"FGCPVCGAVFTQKGNLLRHIKL [46F_47G_49P_50V_52G_53A_54V_55F_67L_, Q9UKT9]",log2 fold change of degron read counts,[1],3.56
same,log2 fold change of degron read counts,[2],2.4
same,log2 fold change of degron read counts,[3],2.72
same,log2 fold change of degron read counts,compound: thalidomide,1.15
"FVCPVCGAVFTQKGNLLRHIKL [46F_47V_49P_50V_52G_53A_54V_55F_67L_, Q9UKT9]",log2 fold change of degron read counts,[1],-0.832
same,log2 fold change of degron read counts,[2],1.08
same,log2 fold change of degron read counts,[3],1.95
same,log2 fold change of degron read counts,compound: thalidomide,1.7
"FYCNICGAVFTQKGNLLRHIKL [46F_47Y_49N_50I_52G_53A_54V_55F_67L_, Q9UKT9]",log2 fold change of degron read counts,[1],1.85
same,log2 fold change of degron read counts,[2],2.59
same,log2 fold change of degron read counts,[3],1.47
same,log2 fold change of degron read counts,compound: thalidomide,-0.489
"FQCPVCGAVFTQKGNLLRHIKL [46F_47Q_49P_50V_52G_53A_54V_55F_67L_, Q9UKT9]",log2 fold change of degron read counts,[1],-0.23
same,log2 fold change of degron read counts,[2],3.11
same,log2 fold change of degron read counts,[3],2.75
same,log2 fold change of degron read counts,compound: thalidomide,3.75
"FDCPVCGAVFTQKGNLLRHIKL [46F_47D_49P_50V_52G_53A_54V_55F_67L_, Q9UKT9]",log2 fold change of degron read counts,[1],0.0323
same,log2 fold change of degron read counts,[2],-0.349
same,log2 fold change of degron read counts,[3],1.32
same,log2 fold change of degron read counts,compound: thalidomide,1.15
"FVCPQCGAVFTQKGNLLRHIKL [46F_47V_49P_50Q_52G_53A_54V_55F_67L_, Q9UKT9]",log2 fold change of degron read counts,[1],-2.28
same,log2 fold change of degron read counts,[2],-1.6
same,log2 fold change of degron read counts,[3],0.556
same,log2 fold change of degron read counts,compound: thalidomide,-0.724
"FMCPVCGAVFTQKGNLLRHIKL [46F_47M_49P_50V_52G_53A_54V_55F_67L_, Q9UKT9]",log2 fold change of degron read counts,[1],-1.41
same,log2 fold change of degron read counts,[2],-0.169
same,log2 fold change of degron read counts,[3],1.97
same,log2 fold change of degron read counts,compound: thalidomide,1.09
"FKCNICGAVFTQKGNLLRHIKL [46F_47K_49N_50I_52G_53A_54V_55F_67L_, Q9UKT9]",log2 fold change of degron read counts,[1],-2.43
same,log2 fold change of degron read counts,[2],-2.68
same,log2 fold change of degron read counts,[3],-2.59
same,log2 fold change of degron read counts,compound: thalidomide,-1.81
"FQCPQCGAVFTQKGNLLRHIKL [46F_47Q_49P_50Q_52G_53A_54V_55F_67L_, Q9UKT9]",log2 fold change of degron read counts,[1],-1.53
same,log2 fold change of degron read counts,[2],0.725
same,log2 fold change of degron read counts,[3],0.715
same,log2 fold change of degron read counts,compound: thalidomide,3.42
"FSCPVCGAVFTQKGNLLRHIKL [46F_47S_49P_50V_52G_53A_54V_55F_67L_, Q9UKT9]",log2 fold change of degron read counts,[1],1.86
same,log2 fold change of degron read counts,[2],1.28
same,log2 fold change of degron read counts,[3],2.79
same,log2 fold change of degron read counts,compound: thalidomide,1.39
"FFCPQCGAVFTQKGNLLRHIKL [46F_47F_49P_50Q_52G_53A_54V_55F_67L_, Q9UKT9]",log2 fold change of degron read counts,[1],0.252
same,log2 fold change of degron read counts,[2],0.896
same,log2 fold change of degron read counts,[3],0.248
same,log2 fold change of degron read counts,compound: thalidomide,-0.636
"FQCNICGAVFTQKGNLLRHIKL [46F_47Q_49N_50I_52G_53A_54V_55F_67L_, Q9UKT9]",log2 fold change of degron read counts,[1],-1.01
same,log2 fold change of degron read counts,[2],2.01
same,log2 fold change of degron read counts,[3],1.99
same,log2 fold change of degron read counts,compound: thalidomide,3.47
"FHCDQCGAPFTQKGNLLRHIKL [46F_47H_49D_50Q_52G_53A_54P_55F_67L_, Q9UKT9]",log2 fold change of degron read counts,[1],-0.672
same,log2 fold change of degron read counts,[2],-1.82
same,log2 fold change of degron read counts,[3],-1.8
same,log2 fold change of degron read counts,compound: thalidomide,-2.97
"FKCSVCGHPFTQKGNLLRHIKL [46F_47K_49S_50V_52G_53H_54P_55F_67L_, Q9UKT9]",log2 fold change of degron read counts,[1],-2.15
same,log2 fold change of degron read counts,[2],-2.09
same,log2 fold change of degron read counts,[3],-2.23
same,log2 fold change of degron read counts,compound: thalidomide,-1.7
